Only some compounds are listed: those with a hit (about 5.2% of all), similar ones and a draw of the others.
VDR inhibitor: blocks the human vitamin D receptor; P11473; VDR-SRC2-3 peptide fluorescence polarization, 2 h; Potency, µM, for the others: max response, negative = inhibition, most hits filed as inhibitors; hit rate 0.93% among 400,000
Target sequence (P11473 whole entry, looked up): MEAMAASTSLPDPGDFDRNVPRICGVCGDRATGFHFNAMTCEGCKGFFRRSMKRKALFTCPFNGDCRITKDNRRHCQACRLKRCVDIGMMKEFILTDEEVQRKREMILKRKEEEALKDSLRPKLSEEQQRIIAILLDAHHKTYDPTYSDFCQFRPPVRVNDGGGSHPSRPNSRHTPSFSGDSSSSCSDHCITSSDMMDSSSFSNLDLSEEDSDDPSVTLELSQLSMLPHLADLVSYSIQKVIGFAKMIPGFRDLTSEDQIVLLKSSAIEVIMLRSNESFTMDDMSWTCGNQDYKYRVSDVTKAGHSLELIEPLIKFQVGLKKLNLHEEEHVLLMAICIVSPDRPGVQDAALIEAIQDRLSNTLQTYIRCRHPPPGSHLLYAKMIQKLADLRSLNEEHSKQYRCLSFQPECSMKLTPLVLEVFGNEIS
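Fluorescence polarization assay of small-molecule disruption of VDR binding to coregulator peptide SRC2-3. Compounds and controls pin-transferred, then read after 2 h incubation at ambient room temperature.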
PLK1 PBD inh: PLK1 (human) polo-box domain binding inhibition; Plk1 PBD binding of FITC phosphopeptide, fluorescence polarization; Potency, µM, inactives show max response, negative = inhibition, hits mostly inhibitors; AID 720504; hit rate 2.8% among 360,000; further: series mostly up to about 57 µM; nearly all actives have a fitted effect of over 65% in size
TrxR1 substrate: rat thioredoxin reductase 1 substrate activity. O89049. purified TrxR1 substrate turnover, NADPH consumption readout. Potency, µM (series often up to 114 µM), for inactives: at the top dose activity change, negative = substrate turnover. hit rate 0.01% among 390,000; further: nearly all actives have a fitted effect of over 50% in size
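Rat TrxR1, dispensed at 90 nM, was prereduced with 400 uM NADPH (final) for 5 min at ~22 deg C, then incubated with compound 15 min before 400 uM selenite. A first-read NADPH fluorescence drop versus no-compound background flagged substrates.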
rTrxR1 inhibitor: blocks rat thioredoxin reductase 1. O89049. recombinant rTrxR1, NADPH fluorescence consumption, selenite substrate. Potency, µM (highest dose often 114 µM), without a hit: top-dose activity change, negative = inhibition, actives largely listed as inhibitors. hit rate 1% among 390,000; further: nearly all actives have a fitted effect of over 65% in size
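Rat TrxR1 (90 nM in the dispensed reagent) was pre-reduced with 400 uM NADPH for 5 min at room temperature, then incubated with compound for 15 min. After 400 uM selenite was added, NADPH fluorescence (Ex 340/Em 450 nm) was followed for 8 min.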
mIDH1 inhibitor: inhibitors of human mutant IDH1 R132H; O75874; IDH1-R132H enzyme, NADPH consumption, diaphorase/resazurin fluorescence; Potency, µM (series often up to 76.6 µM), without a hit: top-dose activity change, negative = inhibition, usual class: inhibitors; hit rate 0.093% among 390,000; further: nearly all actives have a fitted effect of over 65% in size
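IDH1-R132H (0.5 ug/mL) preincubated 30 min with compound, then NADPH (0.016 mM) and alpha-KG (2 mM) added; 80 min at RT, pH 7.5. Remaining NADPH coupled via diaphorase/resazurin to fluorescence (540/590 nm); concentration-response curves normalized to no-enzyme control.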
Sfp inh: inhibitors of Bacillus subtilis Sfp phosphopantetheinyl transferase; Q9F4F7; Potency, µM, for the others: largest response in the series, negative = inhibition, actives largely listed as inhibitors; Biochemical Sfp PPTase activity, qHTS; hit rate 3.5% among 310,000;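 further: the enzyme is Sfp with the accession as filed and its product quenches rhodamine fluorescence; 0% = enzyme reaction without inhibitor and -100% = no enzyme wells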
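Fluorescence-quenching assay: 15 nM Sfp-PPTase preincubated 15 min at room temperature with compound, then 5 uM rhodamine-CoA and 12.5 uM BHQ-2-labelled YbbR peptide added. Fluorescence (ex 525/em 598 nm) read at start and after 30 min; difference gives rate.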
An asterisk follows results filed as active; ? = inconclusive; / = no result shown; ! = not active in a repeat; [ ] = remark or other dose. The call rests on the fitted dose curve; in most records, active means well fitted curve in the direction sought with a large enough effect; inconclusive means small, poorly fitted or top-dose-only effect, or another doubt; inactive means no such curve, though single readings can be large; an effect the other way counts as inactive or inconclusive. Unless noted, on the % scale 0 is the no-effect control and ±100 the full control effect; potency means the concentration at half of the fitted maximal effect.

SMILES	VDR inhibitor	PLK1 PBD inh	TrxR1 substrate	rTrxR1 inhibitor	mIDH1 inhibitor	Sfp inh
NNC(=O)c1cc(O)c(O)c(O)c1	-7.5%	?	1.3%	-16.9%[57.1 µM]	0.0%	31.6µM*
O=c1[nH]c(N/N=C/c2ccccc2Br)nnc1-c1ccccc1	-4.0%	2.8%	4.3%	8.0%	0.9%	50.1µM*
CN(C)C(=O)c1ccc(-c2nc(-n3ccnc3)c3ccccc3n2)cc1	-19.2%	/	/	/	/	-29.2%
COCCN(Cc1ccc(C)c(Br)c1)C(=O)Cn1cnc(S(=O)(=O)N2CCCC2)c1	-18.0%	9.47µM*	1.6%[57.1 µM]	2.7%[57.1 µM]	9.0%	3.5%
Cc1ccc(OC(=O)c2ccc3nc(C)sc3c2)cc1	?	18.9µM*	7.5%[57.1 µM]	8.1%[57.1 µM]	0.2%	21.7%
COCCNC(=O)C1(C)CCCN(C(=O)c2ccc3snnc3c2)C1 (stereo not drawn)	/	-4.1%	/	/	/	/
COC(=O)C1(CC(C)C)C=C2C(=C(c3ccccc3)C(=O)C2C)CN1 (stereo not drawn)	/	/	/	/	/	-4.6%
Cc1ccc(-c2nnc(SCc3ccccc3F)o2)cc1	-25.6%	21.2µM*	-5.7%	13.8%	12.3%	-20.4%
CC(=O)c1cccc(NC(=O)c2cc3sc(Cl)cc3n2C)c1	-8.5%	/	0.6%	-5.1%	15.7%	/
CC(=O)N[C@@H](CSC(=O)[C@]1([C@@H](O)C(C)C)NC(=O)[C@H](C)[C@@H]1O)C(=O)O	-1.5%	/	/	/	/	0.9%
CCN(C(=O)Cn1c(=O)oc2ccccc21)c1cccc(C)c1	-27.0%	26.7µM*	-3.5%	13.7%	7.0%	-0.7%
Cc1ccc(C(=O)Nc2nc(-c3ccccn3)cs2)o1	1.2%	-22.5%	2.8%	?	0.3%	-7.9%
CCCCNC(=O)CN1CCN(c2ccc(NC(=O)c3ccc(OC)cc3)cc2C(=O)O)CC1	13.0%	/	4.2%[57.1 µM]	13.4%[57.1 µM]	-4.2%	/
Fc1ccc(N2CCN(C(c3cccs3)c3nnnn3CCc3ccccc3)CC2)cc1 (stereo not drawn)	-4.6%	23.8µM*	0.0%	5.6%[57.1 µM]	1.7%	21.3%
O=C(CCN1CCN(S(=O)(=O)c2ccc(Cl)cc2)CC1)Nc1ccccc1F	23.9%	-8.0%	-6.9%	16.2%[57.1 µM]	4.3%	-0.7%
CCc1ccc2nc(N(CCCN(C)C)C(=O)c3ccc(S(=O)(=O)N4CCCc5ccccc54)cc3)sc2c1	-23.0%	-2.8%	-5.5%[57.1 µM]	14.3%[57.1 µM]	3.7%	35.5µM*
N[C@@H](CO)C(=O)O	13.7%	/	/	/	/	63.1µM*!
O=C(O)/C=C/C(=O)Nc1ccc(Cl)cc1C(=O)c1ccccc1	-9.0%	-4.4%	1.1%[57.1 µM]	-41.3%	-2.2%	79.4µM*
Cc1ccc(NC(=O)c2ccc(NC(=O)N3CCSc4ncccc43)cc2)c(Cl)c1	12.7%	/	4.0%	-1.7%	-17.8%	/
Cc1ccc(-c2nc(-c3cc4cc(Cl)ccc4oc3=O)sc2C)cc1	-9.6%	/	1.4%	-0.7%	/	/
Cc1ccc(Sc2c(C)nn(-c3ccccc3)c2OC(=O)C(C)(C)C)cc1	?	/	6.7%[2.29 µM]	41.1%	23.6%	/
CCN(CC)CCCn1c(-c2ccccc2)nc2c(N(CCOC)CCOC)nc(C)nc21	/	/	/	/	/	22.7%
COc1cc2c(cc1OC)C(c1ccccc1)N(C(=O)CCl)CC2 (stereo not drawn)	-3.9%	-3.4%	3.2%	4.47µM*	1.4%	1.9%
O=S1(=O)c2ccccc2N(Cc2ccc(F)cc2)c2ccccc21	1.7%	/	1.8%[57.1 µM]	19.3%[57.1 µM]	6.0%	/
CC1CC(OC(=O)C(O)c2ccccc2)CC(C)(C)C1 (stereo not drawn)	?	/	/	/	/	19.1%
Cc1ccc(S(=O)(=O)c2nc(S(C)(=O)=O)sc2N2CCC3(CC2)OCCO3)cc1	-0.8%	-1.6%	11.8%	22.6%	0.0%	4.1%
COc1cccc2sc(N(CCCN(C)C)C(=O)c3ccc(S(=O)(=O)N4CCCc5ccccc54)cc3)nc12	4.7%	-2.0%	0.4%	7.7%	4.5%	?
CCOC(=O)C1=C(C)NC(=S)NC1c1ccc(-c2cccc(Cl)c2C)o1 (stereo not drawn)	79.4µM*	?	8.8%	22.4µM*	0.9%	56.2µM*

Screening results: PubChem BioAssay, National Center for Advancing Translational Sciences (NCATS)
